Reference: PubChem BioAssay (NCATS)

Test: qHTS profiling of the MIPE4 collection as inhibitors of Plasmodium falciparum (HB3) proliferation (AID 743347);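 note: plate controls were DMSO vehicle wells for no effect and artemisinin wells for full effect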
Conditions: P. falciparum HB3 in erythrocytes, SYBR Green DNA, 72 h; at 28.5 µM (top of the series) unless noted
Source text: Plasmodium falciparum is a virulent malarial parasite that kills 1-2 million people worldwide each year. Transmitted by mosquitoes, the sporozoite form of the parasite enters the blood stream to infect hepatocytes, where they become merozoites that infect red blood cells (erythrocytes). Within erythrocytes, merozoites begin a […] cycle of growth and division, after which the parasite is released to infect new red blood cells. Gametocytes, which form within erythrocytes as well, circulate in the bloodstream and are ingested by the mosquito, thereby completing the life cycle. To profile malarial isolates for differential chemical responses and to identify inhibitors of malarial growth, an assay that measures P. falciparum growth and replication within erythrocytes was employed. This assay uses a DNA binding fluorescent dye (SYBR Green) to detect parasite DNA following cell lysis. Because mature erythrocytes lack DNA, only Plasmodium-derived DNA is detected.
The SYBR Green viability assay was adapted from a method described previously (Plouffe et al., 2008). For screening 3 ul culture medium was dispensed into 1536 well black clear bottom plates (Aurora Biotechnologies) using a Multidrop Combi (Thermo Fisher Scientific Inc.), 23 nL compounds in DMSO were added by a pin tool (Kalypsys), and 5 ul of erythrocytes infected with P. falciparum (0.3% parasitemia, 2.5% hematocrit final concentration) were added. The plates were incubated at 37 C in a humidified incubator in 5% CO2 for 72 h, and 2 ul lysis buffer (20 mM Tris HCl, 10 mM EDTA, 0.16% saponin, 1.6% triton X, 10X SYBR Green I supplied as 10,000X […] by Invitrogen) was added to each well. The plates were mixed for 25 sec with gentle shaking and incubated overnight at room temperature in the dark. The following morning, fluorescence intensity at 485(14) nm excitation and 535(25) nm emission wavelengths was measured on an EnVision (Perkin Elmer) plate reader. Plate reads were normalized relative to the control inhibitor (0.29 uM artemisinin) and vehicle (DMSO) wells present on each plate and then corrected by an algorithm using vehicle-only control plates at the beginning and end of the compound plate stack.

| Structure (SMILES) | growth, % of control |
| --- | --- |
| CC[C@H](C)C(=O)O[C@H]1C[C@@H](C)C=C2C=C[C@H](C)[C@H](CC[C@@H]3C[C@@H](O)CC(=O)O3)[C@H]21 | 85.6% |
| CNS(=O)(=O)CCc1ccc2[nH]cc(C3CCN(C)CC3)c2c1 | 92.7% |
| CCCc1cc(C(N)=S)ccn1 | 6.05% |
| CCC(C)(C)c1ccc(CC(C)CN2C[C@@H](C)O[C@@H](C)C2)cc1 (stereo not given in full) | 26.4% |
| CCCCOc1ccc(CC(=O)NO)cc1 | 5.4% |
| CN(Cc1cc(Br)cc(Br)c1N)C1CCCCC1 | 62.3% |
| CC1=CC(=O)c2ccccc2C1=O | 23.6% |
| CN1CCN(c2c(F)cc3c(=O)c(C(=O)O)cn(CCF)c3c2F)CC1 | 99% |
| CCCN[C@H]1CCc2nc(N)sc2C1 | 6.99% |
| CCOc1cc(N)c(Cl)cc1C(=O)NCC1CN(Cc2ccc(F)cc2)CCO1 (stereo not given) | 99% |
| CC(C)Cn1cnc2c(N)nc3ccccc3c21 | 58.5% |
| O=S(=O)(O)CCS | 66.6% |
| CC(C)(Sc1cc(C(C)(C)C)c(O)c(C(C)(C)C)c1)Sc1cc(C(C)(C)C)c(O)c(C(C)(C)C)c1 | 19.1% |
| C1CCC(C(CC2CCCCN2)C2CCCCC2)CC1 (stereo not given) | 1.94% |
| COc1cnc(NS(=O)(=O)c2ccc(N)cc2)nc1 | 58.8% |
| CN(C)c1ccc(C(=C2C=CC(=[N+](C)C)C=C2)c2ccc(N(C)C)cc2)cc1 | 2.46% |
| COC(=O)Nc1nc2ccc(S(=O)c3ccccc3)cc2[nH]1 (stereo not given) | 104% |
| CC(C)(C)NC(=O)[C@H]1CC[C@H]2[C@@H]3CC[C@H]4NC(=O)C=C[C@]4(C)[C@H]3CC[C@]12C | 72.9% |
| CN(C)CCc1c[nH]c2ccc(CS(=O)(=O)N3CCCC3)cc12 | 70.4% |
| N=C(N)c1ccc(OCCCCCOc2ccc(C(=N)N)cc2)cc1 | 3.03% |

| Structure (SMILES) | growth, % of control |
| --- | --- |
| CCN(CC)CC#CCOC(=O)C(O)(c1ccccc1)C1CCCCC1 (stereo not given) | 11.2% |
| C[C@@H]1C[C@H]2[C@@H]3CCC4=CC(=O)C=C[C@]4(C)[C@@]3(Cl)[C@@H](O)C[C@]2(C)[C@@]1(OC(=O)c1ccco1)C(=O)CCl | 6.95% |
| COCCCOc1cc(C[C@@H](C[C@H](N)[C@@H](O)C[C@H](C(=O)NCC(C)(C)C(N)=O)C(C)C)C(C)C)ccc1OC | 86.2% |
| COc1cc(NCc2ccc3nc(N)nc(N)c3c2C)cc(OC)c1OC | 19.6% |
| CC(C)(C#N)c1cc(Cn2cncn2)cc(C(C)(C)C#N)c1 | 66.6% |
| COc1ccc(-c2ccc3cc(C(=O)O)ccc3c2)cc1C12CC3CC(CC(C3)C1)C2 | 111% |
| COc1ccc2c(c1)c(CC(=O)OCC(=O)O)c(C)n2C(=O)c1ccc(Cl)cc1 | 80.2% |
| COc1ccc(C(=O)CC(=O)c2ccc(C(C)(C)C)cc2)cc1 | 2.68% |
| Cn1c(=O)c2c(ncn2CC(O)CO)n(C)c1=O (stereo not given) | 56.5% |
| CCCOc1ccc(C(=O)OCCN(CC)CC)cc1N | 63.6% |
| CCc1c2c(nc3ccc(OC(=O)N4CCC(N5CCCCC5)CC4)cc13)-c1cc3c(c(=O)n1C2)COC(=O)[C@]3(O)CC | 71.1% |
| O=C(O)CSCC(=O)NC1CCSC1=O (stereo not given) | 99.2% |
| CCc1cc(C(N)=S)ccn1 | 2.68% |
| CC(=O)Oc1ccccc1C(=O)Nc1ncc([N+](=O)[O-])s1 | 4.58% [at 57.5 µM] |
| Cc1oc(=O)oc1CN1CCN(c2cc3c(cc2F)c(=O)c(C(=O)O)c2n3C(C)S2)CC1 (stereo not given) | 24.3% |
| COc1cc(NS(=O)(=O)c2ccc(N)cc2)nc(OC)n1 | 91% |
| Cc1cccc(Nc2ccncc2S(=O)(=O)NC(=O)NC(C)C)c1 | 95.2% |
| COc1cc2c(Nc3ccc(Br)cc3F)ncnc2cc1OCC1CCN(C)CC1 | 3.4% |
| Cc1noc(NS(=O)(=O)c2ccc(N)cc2)c1C | 98.2% |
| C[C@@H]1CN(c2c(F)c(N)c3c(=O)c(C(=O)O)cn(C4CC4)c3c2F)C[C@H](C)N1 | 72.3% [at 9.64 µM] |
